High-throughput results as filed in PubChem BioAssay.
Sampled rows, rich in hits. Any-hit rate of the full collection: about 5.7%.
JMJD2A Tudor inh = qHTS Assay for Inhibitors of JMJD2A-Tudor Domain; Lysine-specific demethylase 4A (Homo sapiens), O75164; AlphaScreen JMJD2A-Tudor / H3K4me3 peptide binding; Potency, µM (top dose mostly 114 µM), for inactives: at the top dose activity change, negative = inhibition, hits mostly inhibitors; 390,000 compounds, 4.4% hits; AID 504339, 2011; further: potency means the concentration at half of the fitted maximal effect; on the % scale 0 is the no-effect control and ±100 the full control effect; nearly all actives have a fitted effect of over 50% in size
L3MBTL1 block = qHTS Assay for the Inhibitors of L3MBTL1; 230,000 compounds, 0.66% hits; Potency, µM (highest dose often 57.1 µM), for the others: at the highest dose activity, negative = inhibition, actives largely listed as inhibitors; AID 485360, 2010; AlphaScreen L3MBTL1–H3K9me1 peptide binding; further: potency means the concentration at half of the fitted maximal effect; on the % scale 0 is the no-effect control and ±100 the full control effect; nearly all actives have a fitted effect of over 60% in size
Target sequence (Q9Y468 whole entry, looked up): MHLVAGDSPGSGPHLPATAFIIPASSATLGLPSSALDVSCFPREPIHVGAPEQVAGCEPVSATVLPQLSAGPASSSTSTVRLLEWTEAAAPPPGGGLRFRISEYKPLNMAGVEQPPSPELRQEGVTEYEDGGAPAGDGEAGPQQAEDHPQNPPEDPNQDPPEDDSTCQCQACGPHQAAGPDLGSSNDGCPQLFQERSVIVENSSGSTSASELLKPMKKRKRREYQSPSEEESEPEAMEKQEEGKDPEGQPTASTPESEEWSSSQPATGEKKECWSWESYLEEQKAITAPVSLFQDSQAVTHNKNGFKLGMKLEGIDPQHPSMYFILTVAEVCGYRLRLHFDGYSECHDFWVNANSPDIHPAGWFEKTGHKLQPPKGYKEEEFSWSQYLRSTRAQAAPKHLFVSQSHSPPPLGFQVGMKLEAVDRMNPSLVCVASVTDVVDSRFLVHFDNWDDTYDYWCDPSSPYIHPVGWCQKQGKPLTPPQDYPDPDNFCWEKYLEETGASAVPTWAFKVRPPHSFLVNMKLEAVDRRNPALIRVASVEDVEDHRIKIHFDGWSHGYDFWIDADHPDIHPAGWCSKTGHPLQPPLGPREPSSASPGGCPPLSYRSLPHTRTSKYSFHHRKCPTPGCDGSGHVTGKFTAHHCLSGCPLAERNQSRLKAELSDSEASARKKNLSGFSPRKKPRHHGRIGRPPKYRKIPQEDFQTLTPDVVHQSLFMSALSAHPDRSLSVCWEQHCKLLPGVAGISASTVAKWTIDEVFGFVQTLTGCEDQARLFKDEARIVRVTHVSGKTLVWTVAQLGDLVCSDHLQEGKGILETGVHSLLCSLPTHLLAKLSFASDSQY
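AlphaScreen assay: L3MBTL1 (50 nM final) was preincubated 30 min at room temperature with biotinylated H3(1-15)K9me1 peptide (75 nM final), then 30 min with library compounds; streptavidin donor and nickel chelate acceptor beads (10 ug/mL final) added, 30 min dark.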
HP1b binding inh = HTS for Inhibitors of HP1-beta Chromodomain Interactions with Methylated Histone Tails. Chromobox protein homolog 1 (Homo sapiens), P83916. AlphaScreen HP1-beta / biotin-H3K9me3 peptide binding. Potency, µM (doses to about 114 µM), without a hit: at the highest dose activity change, negative = inhibition, actives largely listed as inhibitors. 390,000 compounds, 0.56% hits. AID 540317, 2011; further: potency means the concentration at half of the fitted maximal effect; nearly all actives have a fitted effect of over 70% in size
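AlphaScreen: HP1-beta (50 nM) preformed 30 min with biotin-H3(1-18)K9me3 peptide (50 nM) in PBS pH 7.4, 0.01% Tween-20. Compound added for 30 min at RT, then streptavidin donor/nickel chelate acceptor beads (10 ug/mL) for 30 min.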
BAZ2B block = qHTS Assay for Inhibitors of BAZ2B; 360,000 compounds, 4.4% hits; Potency, µM (doses to about 114 µM), for inactives: top-dose activity change, negative = inhibition, actives largely listed as inhibitors; AID 504333, 2011; Bromodomain adjacent to zinc finger domain protein 2B (Homo sapiens), Q9UIF8; AlphaScreen BAZ2B-H3K14Ac peptide displacement; further: potency means the concentration at half of the fitted maximal effect; on the % scale 0 is the no-effect control and ±100 the full control effect; nearly all actives have a fitted effect of over 60% in size
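AlphaScreen displacement: compounds (up to 110uM) incubated 30 min at room temperature with a preformed 50 nM BAZ2B/50 nM biotinylated H3K14Ac peptide complex in PBS pH 7.4 with Tween-20. Donor and acceptor beads at 10 ug/mL final added, 20 min light-protected before reading.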
KDM4E inh = qHTS Assay for Inhibitors of Human Jumonji Domain Containing 2E (JMJD2E); Lysine-specific demethylase 4E (Homo sapiens), B2RXH2; AID 2147, 2009; JMJD2E catalytic domain, FDH-coupled NADH fluorescence (FDH is formaldehyde dehydrogenase); 230,000 compounds, 1.6% hits; Potency, µM (highest dose often 57.1 µM), for the others: at the top dose activity change, negative = inhibition, hits mostly inhibitors; active means well fitted inhibition curve with a large enough effect, not every such curve was filed as active; inconclusive means small, poorly fitted or top-dose-only effect, or another doubt; inactive means no such curve, though single readings can be large or run the other way;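 further: potency means the concentration at half of the fitted maximal effect; 0% = wells with enzyme and -100% = buffer wells without enzyme; nearly all actives have a fitted effect of over 50% in size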
PI5P4Ka inh = qHTS for Inhibitors of phosphatidylinositol 5-phosphate 4-kinase (PI5P4K); AID 652105, 2013; PI5P4Kalpha enzyme, ADP-Glo luminescence, 60 min; hits give low values; max response, %; 330,000 compounds, 1.2% hits; active means max response of -50% or lower; inconclusive means between -30% and -50%; inactive means -30% or higher; further: value at the top dose of about 77 µM; on the % scale 0 is the no-effect control and ±100 the full control effect
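Enzyme plus substrate dispensed, test compounds pinned in, then ATP (5 microM final) added. After 60 min at RT, ADP-Glo reagent 1 for 45 min and reagent 2 for 30 min preceded luminescence imaging.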
An asterisk follows results filed as active; ? = inconclusive; . = no result shown; ! = a repeat was not active; [ ] = another dose, or the depositor's remark. Unless noted, the call rests on the fitted dose curve; in most records, active means well fitted inhibition curve with a large enough effect; inconclusive means small, poorly fitted or top-dose-only effect; inactive means no such curve, though single readings can be large or run the other way.

SMILES | JMJD2A Tudor inh | L3MBTL1 block | HP1b binding inh | BAZ2B block | KDM4E inh | PI5P4Ka inh
O=[N+]([O-])c1cccc(CN(CCO)Cc2ccccc2)c1 | -23% | 9% | 4% | -6% | 0% | .
CS(=O)(=O)N(CC(=O)NCc1ccc2c(c1)OCO2)Cc1ccccc1 | 18µM* | . | ? | -13% | 2% | ?
COC(=O)[C@@]1(Cc2ccc(F)cc2)[C@@H]2[C@@H](CC(=O)[C@H]2CC(=O)C(=O)N(C)C)CN1C(=O)c1ccccc1 | -14% | 0% | 29% | 0% | 16µM*! | 9
COC1=C(Br)C(=O)c2ncccc2C1=O | 6.3µM* | . | 10µM* | . | . | ?
Cc1ccc(/C=N/Nc2nc3ccccc3s2)o1 | ? | -11% | -17% | ? | -21% | 11
CCCCOc1ccc(CN2CCCCC2)cc1 | -6% | -1% | 30% | -4% | -2% | .
O=C(NCCCn1ccnc1)C(=O)NCC1OCCN1S(=O)(=O)c1ccc(Cl)cc1 (stereo unspecified) | 79µM* | ? | 24% | 13µM* | 18% | 7
COc1cc(C)c(/C=C/C(C)=C/C=C/C(C)=C/C(=O)O)c(C)c1C | 56µM* | . | 10% | . | . | 49
Cc1ccc(CN(C(=O)COc2cccc(Cl)c2)c2ccccn2)o1 | -10% | . | 28% | 3% | . | .
CN(C)c1ccc(C(CNC(=O)c2ccccc2F)c2c[nH]c3ccccc23)cc1 (stereo unspecified) | ? | -13% | 14% | ? | -5% | 3
C[n+]1cnn2c1SCC1(COC1)C2 | 25µM* | 4% | 4% | -2% | -11% | .
O=C(CSc1nc2ccccc2c(=O)n1-c1ccc(F)cc1)NC1CCS(=O)(=O)C1 (stereo unspecified) | -3% | 2% | 23% | -1% | . | -1
C#CCOCCOCCOCCNc1nc(N2CCN(C(=O)CCCCCCCCCCNC(=O)Cn3cc(CCCCCN)nn3)CC2)nc(N2CCN(C(=O)CCCCCCCCCCNC(=O)[C@H]([C@@H](C)CC)n3cc(CCCCN=C(N)N)nn3)CC2)n1 | 56µM* | -4% | ? | 56µM* | . | -72*
CCn1c(-c2ccc(F)cc2)n[nH]c1=S | 5µM* | . | 25% | 10% | ? | -2
Cc1sc2ncn(/N=C/c3cn(-c4ccccc4)nc3-c3ccccc3)c(=O)c2c1C | -22% | . | 15% | . | . | .
O=C(C1=C[C@H](c2csc3ccccc23)C[C@H](OCCCCO)O1)N1CCN(Cc2ccccc2)CC1 | ? | -25% | 5% | 50µM* | ? | 0
CC1CCC/C(=C\Nc2ccc3c(c2)OCO3)C1=O (stereo unspecified) | 100µM* | -1% | -10% | ? | ? | -16
Oc1ccc(/C=N/n2c(COc3ccccc3)n[nH]c2=S)cc1O | 3.2µM* | . | ? | ? | . | -23
C#CCOCCOCCOCCNc1nc(N2CCN(C(=O)[C@H](CCC(=O)O)n3cc(C(N)Cc4ccc(O)cc4)nn3)CC2)nc(N2CCN(C(=O)[C@H](CCC(=O)O)n3cc(C(N)[C@H](C)CC)nn3)CC2)n1 (stereo partly specified) | 25µM* | -1% | 21% | 40µM* | -2% | 2
Nc1nc(-c2ccccc2)c(CCCOc2ccc(NC(=O)CBr)cc2)c(=O)[nH]1 | -12% | . | 23% | . | . | -59*
CCN(c1ccccc1)S(=O)(=O)c1ccc(C(=O)Nc2nnc(COC)o2)cc1 | 56µM* | 11% | 44% | 56µM* | -20% | 1
O=C(CCCn1c(=O)oc2ccccc21)N1CCc2ccccc2C1 | -3% | 1% | 37% | 0% | -6% | -2
CCOc1cccc(/C(O)=C2/C(=O)C(=O)N(Cc3cccnc3)C2c2ccco2)c1 (stereo unspecified) | ? | -2% | 15% | -23% | -2% | .
CCn1c(-c2c(Cl)c(C)nn2C)n[nH]c1=S | 20µM* | 1% | -2% | -5% | -12% | -4
Cc1ccc2c(c1)c1c3n2CCN(C=O)C3CCC1 (stereo unspecified) | ? | -14% | -15% | ? | . | 16
SMILES | JMJD2A Tudor inh | L3MBTL1 block | HP1b binding inh | BAZ2B block | KDM4E inh | PI5P4Ka inh
O=C(O)CN1C(=O)/C(=C/C=C/c2ccccc2)SC1=S | -35% | 11% | -12% | ? | -3% | -2
COc1ccccc1Cn1c(CNS(=O)(=O)c2c(C)cc(C)cc2C)nc2cccnc21 | -28% | . | 29%[57 µM] | -20% | . | .
O=C1C2C(C(=O)N1/N=C/c1cc(Br)cc([N+](=O)[O-])c1O)C1C=CC2C12CC2 (stereo unspecified) | 79µM* | -8% | ? | ? | 4% | ?
CCCc1cc2c(OC(=O)CC)c(-c3ccc(C(=O)OCC)o3)c(=O)oc2cc1OC | 3% | 10% | 37%[57 µM] | 0% | ? | -65*
CCOc1ccc(S(=O)(=O)N2CC(=O)Nc3ccccc32)cc1 | -8% | . | -3% | 3% | . | 0
CCOc1ccc(NC(=O)CN2CCN(CC(=O)Nc3ccc(C(N)=O)cc3)CC2)cc1 | 5% | . | 32% | 2% | . | 6
OC(c1ccc(Cl)c(F)c1)c1ncc(-c2ccc(Cl)cc2)[nH]1 (stereo unspecified) | . | . | . | . | . | 15
CCc1nnc(NS(=O)(=O)c2ccc(NCc3cc(Cl)cc(Cl)c3O)cc2)s1 | ? | . | -9% | 6% | . | -16
C#CCOCCOCCOCCNc1nc(N2CCN(C(=O)CCCCCCCCCCNC(=O)[C@H]([C@@H](C)CC)n3cc(CCCCCN)nn3)CC2)nc(N2CCN(C(=O)CCCCCCCCCCNC(=O)[C@@H]([C@H](C)CC)n3cc(CCCCCN)nn3)CC2)n1 | . | -10% | . | 50µM* | . | .
Cc1ccc(OCCCN2C(=O)C(=O)c3cc(C)ccc32)cc1 | -9% | -24% | ? | -19% | 8% | -2
CSC1=NSC2=NC(=O)/C(=C\c3ccc(OC(=O)c4ccco4)cc3)C(=N)N12 | -10% | . | 14% | ? | . | -53*
Cc1cccc(C(=O)OCC(=O)c2ccc(CC(=O)N3CCOCC3)s2)c1C | ? | ? | -12% | 50µM* | . | -60*
O=C1c2ccccc2-c2nnc(-c3ccccc3)cc21 | -28% | -9% | 18% | ? | -6% | -11
CCSc1nc2sc3c(c2c(=O)[nH]1)CCCC3 | 5% | -10% | 20% | -2% | -9% | -9
COc1ccc(N2CCN(c3cc(C)nc4ccc(OC)cc34)CC2)cc1 | 45µM* | . | ? | 32µM* | . | 10
Cc1ccc(S(=O)(=O)N2CCOCC2)cc1C(=O)Nc1ccccc1C(=O)O | -15% | . | 30% | -13% | . | .
Cc1cc(C)c(NC(=O)C2CCCN(C(=O)c3cnn(-c4ccccc4)c3-n3cccc3)C2)c(C)c1 (stereo unspecified) | -8% | . | 38% | -11% | . | .
Cc1ccc(S(=O)(=O)NN=CC=CC=NNS(=O)(=O)c2ccc(C)cc2)cc1 | . | . | . | . | . | -61*
NC(=O)c1ccsc1NC(=O)COC(=O)CCc1ccccc1 | . | . | . | . | . | -23
